The list is not random: actives were taken first. Their share in the collection is about 19%.
IL1B secr inh: blocks inflammasome-driven IL-1 beta release; AID 743279; 4.7% of 360,000 active; THP-1 LPS/ATP IL-1B secretion, AlphaLISA, 16 h; hits give low values; activity change, % at 57.5 µM; in the data active = activity change below about -50%; inconclusive = mostly about -30% to -49%
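THP-1 cells pretreated 1 hr with compounds (up to 57.5 uM final), then stimulated with LPS (250 ng/mL final) plus ATP (1.25 mM final); secreted IL-1B measured by AlphaLISA after 16 hr, decreased signal indicating inhibition.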
DT40 TDP1 CPT: growth inhibition of DT40 Tdp1-/-;hTDP1 cells with camptothecin (screen for TDP1 inhibitors) | chicken DT40 Tdp1-/-;hTDP1 cells + 20 nM CPT, ATP luminescence, 48 h | Potency, µM (top dose mostly 46.2 µM), for inactives: at the highest dose activity change, negative = growth inhibition, usual class: inhibitors | 12% of 420,000 active | AID 686979; also: potency is read from the fitted curve at half-maximal effect; nearly all actives have a fitted effect of over 55% in size
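Cell growth measured by CellTiter-Glo luminescence after a minimum 48 h, 37 C compound exposure with 20 nM CPT in Tdp1-knockout DT40 cells stably expressing hTDP1, seeded 400/well; qHTS titration format.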
HT1080 IDH1KD tx: HT-1080 IDH1 knockdown cell toxicity (counter line) | 2% of 360,000 active | HT-1080 IDH1 knockdown viability, ATP luminescence, 48 h | AID 686971 | Potency, µM (series often up to 46.1 µM), for inactives: top-dose activity, negative = toxicity, actives largely listed as cytotoxic;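 also: potency is read from the fitted curve at half-maximal effect; 0% = DMSO wells and -100% = cell-free medium wells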
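CellTiter-Glo luminescence after 48 h compound exposure at 37 degrees C of IDH1-knockdown HT-1080 cells in 5% FBS RPMI. %Activity scaled between DMSO wells and cell-free media wells, with curves fitted and assigned curve classes.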
DT40 TDP1 no CPT: qHTS for Inhibitors of human tyrosyl-DNA phosphodiesterase 1 (TDP1): qHTS in cells in absence of CPT; DT40 Tdp1-/- hTDP1 cells, no CPT, ATP luminescence, 48 h; AID 686978, 2013; Potency, µM (doses to about 46.2 µM), without a hit: at the top dose activity change, negative = growth inhibition, actives largely listed as inhibitors; 15% of 420,000 active; also: potency is read from the fitted curve at half-maximal effect; nearly all actives have a fitted effect of over 55% in size
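Seeded 400 DT40-hTDP1 cells/well (vehicle DMSO, no 20 nM CPT); pinned compounds; ≥48 hr at 37 °C; CellTiter-Glo luminescence as viability measure.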
HT1080-NT tox: kills 2HG-producing HT-1080-NT fibrosarcoma cells; 1.6% of 360,000 active; HT-1080-NT fibrosarcoma viability, CellTiter-Glo ATP luminescence, 48 h; Potency, µM (top dose mostly 46.1 µM), for the others: at the highest dose activity, negative = less viability, actives largely listed as cytotoxic;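 also: NT is the 2HG producing partner of a matched IDH1 knockdown line; potency is read from the fitted curve at half-maximal effect; 0% = DMSO-treated cells and -100% = media-only wells without cells; nearly all actives have a fitted effect of over 55% in size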
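Viability by CellTiter-Glo luminescence after 48 h compound exposure at 37C of HT-1080-NT cells (750/well, RPMI, 5% FBS). % activity scaled between DMSO wells and medium-only wells, then curve-fitted and categorized by curve class.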
* hit, by the source's call; ? = inconclusive; · = no result given; ! = a repeat was not active; [ ] = dose if it differs, or a comment. Unless noted, calls follow the shape of the dose curve; as a rule, active = well fitted curve in the direction sought with a large enough effect; inconclusive = small, poorly fitted or top-dose-only effect, or another doubt; inactive = no such curve, though single readings can be large; an effect the other way counts as inactive or inconclusive. Unless noted, % is scaled to controls: 0 for no effect and ±100 for the full control effect.

SMILES | IL1B secr inh | DT40 TDP1 CPT | HT1080 IDH1KD tx | DT40 TDP1 no CPT | HT1080-NT tox
O=S(=O)(NCCSc1nnc(-c2ccco2)n1-c1ccccc1)c1ccccc1 | -13.4 | ? | ? | ? | -7.4%
C=CCc1cccc(CNc2nc3ccccc3n2CC)c1O | -16.1 | ? | ? | ? | ?
O=[N+]([O-])c1cccc(-c2nnnn2-c2cccc(F)c2)c1 | 20.6 | -2.7% | 0.3% | -18.2% | 3.3%
O=C(CSc1nc2ccccc2n1Cc1ccccc1Cl)NCc1ccccc1 | · | 14.6µM* | · | 23.1µM* | ·
COC(=O)c1cc2c(C)[nH]c(C)c2cc(C(=O)OC)c1=O | -19.1 | 7.31µM* | 1.0% | 6.51µM* | -0.1%
O=S(=O)(c1cccc(F)c1)N1CCC(CO)(Cc2cccc(F)c2)CC1 | -7.9 | 5.3% | -12.0% | ? | -24.8%
O=S1(=O)c2ccccc2Nc2ccccc21 | -73.4* | 7.6% | 3.8% | -23.6% | -3.2%
CCN(CC(=O)Nc1ccc(NC(C)=O)cc1)C(=O)c1ccc(N2CCCC2)c([N+](=O)[O-])c1 | 1.8 | -2.6% | 2.2% | 3.1% | 1.3%
CC1CCCN(C(=O)CN(C)S(=O)(=O)c2ccc3c(c2)c(=O)n(C)c(=O)n3C)C1 (configuration not stated) | 15.9 | -14.8% | -3.0% | 15.8% | 2.4%
O=C(NCc1ccco1)c1cccc(S(=O)(=O)N2CCCC2)c1 | -8.1 | 1.0% | 15.7% | -19.5% | 6.6%
CCN(CC)c1ccc(NC(=O)COc2ccccc2C)cc1S(=O)(=O)Nc1ccccc1OC | 11.2 | ? | 16.1% | 14.6µM* | 17.6%
C=C1C(=O)[C@]23C[C@H]1CC[C@H]2[C@]1(C)[C@@H](OC(C)=O)CC[C@@](C)(C(=O)O)[C@H]1C[C@@H]3OC(C)=O | -99.2* | 2.06µM* | 6.51µM* | 4.11µM* | 6.51µM*
C=CCNC(=O)CSc1nc2sc3c(c2c(=O)n1CCC)CCC3 | -8.3 | ? | -15.2% | 14.6µM* | -17.6%
CCN(CC(=O)NCc1cccs1)C(=O)Cc1ccc(Cl)c(Cl)c1 | -13.2 | ? | -4.1% | ? | -4.6%
COc1ccc(Cl)cc1NC(=O)CN(C)C(=O)c1cc2c(F)cccc2s1 | 39.1 | 10.3µM* | ? | 6.51µM* | ?
C=CCc1cccc(CNc2nc3ccccc3n2CCC)c1O | ? | ? | ? | 23.1µM* | ?
C/C(=N\Nc1cc(-c2ccccc2)nc(-c2ccccc2)n1)c1ccc(O)c(C)c1 | -27.1 | ? | 23.1µM* | ? | ?
CCOC(=O)c1cccc(NC(=O)CCn2cccc2)c1 | -14.9 | -11.1% | -1.6% | -26.1% | 2.4%
CCN(c1ccc(F)cc1)S(=O)(=O)c1cccc2nsnc12 | 19.4 | -12.2% | 10.3% | -6.9% | 5.2%
Fc1cc(Cl)cc2ccc(-c3ccccc3)nc12 | 0.5 | 0.9% | 8.3% | -9.7% | 14.6%
COC(=O)[C@@]1(Cc2ccc(F)cc2)[C@H]2c3cc(C(=O)N4CCCC4)n(Cc4cc(C)n(C)n4)c3C[C@H]2CN1C(=O)c1ccccc1 | -7.4 | 20.6µM* | -19.3% | 16.4µM* | -15.6%
O=C(Oc1ccc(-n2cnnn2)cc1)c1ccccc1 | -6.1 | -11.1% | 5.4% | ? | -14.1%
O=C(NC(=S)NC1C2CC3CC(C2)CC1C3)C12CC3CC(CC(C3)C1)C2 (configuration not stated) | -7.3 | ? | 0.7% | 14.6µM* | 14.0%
Cc1cc2nc(C(C)(C)C)c(Cc3ccccc3C(F)(F)F)n2c(C)c1Br | 47.1 | ? | ? | ? | ?
COc1ccc(-c2csc(C(O)c3cccc(OC)c3)n2)cc1 (configuration not stated) | 10.5 | 11.6µM* | ? | ? | -17.5%
SMILES | IL1B secr inh | DT40 TDP1 CPT | HT1080 IDH1KD tx | DT40 TDP1 no CPT | HT1080-NT tox
S=C(NCc1ccco1)Nc1ccc(Cl)c(Cl)c1 | -100.6* | ? | ? | ? | ?
O=C(Nc1cc(Cl)ccc1Cl)C1(c2cccs2)CCOCC1 | · | 16.4µM* | · | 20.6µM* | ·
COc1ccc(C2C3=C(CC(C)(C)CC3=O)Oc3ncn(Cc4ccco4)c(=N)c32)cc1 (configuration not stated) | -59.6* | -17.5% | ? | -28.5% | -5.5%[9.24 µM]
Cc1cccc(OCC(=O)NCc2cc(C)nc3ccccc23)c1 | 52.5 | ? | -15.1% | ? | -8.1%
CC(Oc1ccc(F)cc1)C(=O)Nc1nc(-c2ccccn2)cs1 (configuration not stated) | -102.2* | 1.3µM* | ? | 5.17µM* | ?
Nc1ccc(N=Nc2ccccc2)c(N)n1 | -19.6 | 9.44µM*! | -0.7% | 10.6µM*! | 2.5%
CCCCCOc1ccc(NS(C)(=O)=O)cc1 | -13.1 | -0.2% | -11.2% | -23.1% | 1.0%
O=C(Nc1ccc2ncccc2c1)c1cc(Cl)ccc1Cl | -22.5 | ? | -1.3% | ? | 0.1%
O=C(N/N=C\c1ccc(CN(Cc2ccc(Cl)cc2)S(=O)(=O)c2ccccc2)o1)C(=O)Nc1ccc(F)cc1 | ? | ? | 2.9% | 14.6µM* | -0.2%
Cc1cccc(CNC(=O)c2ccc(NC(=O)N3CCSc4ccccc43)cc2)c1 | · | 16.4µM* | · | 9.2µM* | ·
CCc1nc2c(OCC=C(C)C)cccn2c1N(C)C(=O)c1ccc(OC)cc1 | 62.7 | 23.1µM* | ? | 13µM* | ?
N=C(N)Sc1nc(N2CCCCC2)nc(N2CCCCC2)n1 | 13.6 | 13.2% | 11.6% | 12.8% | 1.9%
CC(C)C(=O)NCC(c1ccc2c(c1)OCO2)N1CCN(c2ccccc2)CC1 (configuration not stated) | · | -1.1% | · | -13.3% | ·
COCCNC(=O)C1(C)CCN(C(=O)c2cc(C)n(C(C)(C)C)n2)C1 (configuration not stated) | 20.1 | -0.1% | 3.5% | -3.4% | 10.5%
Fc1ccc(C[n+]2csc3ccccc32)cc1 | -115.2* | 1.03µM* | 1.5% | 0.92µM* | 7.0%
CCN1C(=O)[C@H]2[C@@H](c3ccc(C(F)(F)F)cc3)N[C@]3(CCCN(CC4CCCCC4)C3=O)[C@H]2C1=O | ? | ? | 8.0% | ? | -6.6%

High-throughput results deposited in PubChem BioAssay by National Center for Advancing Translational Sciences (NCATS).
